Activity calls are given as the source filed them.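 How the source made its calls: active means response relative to DMSO over 150%; inconclusive means yeast strain with under 70 recorded events; inactive means the rest.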
Experiment: AGP1-GFP expression modulators, hit retest, confirmation, cell-based, flow cytometry, S. cerevisiae, cherry pick set 3 (AID 504334);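 further: median GFP fluorescence per well by flow cytometry over the all cells gate; ratio of sample to mean DMSO control signal so DMSO = 100% not 0%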
Conditions: S. cerevisiae AGP1-GFP strain, 3 h, at 10 µM, stronger effect = higher value

Percent response vs DMSO, inactive:
COc1cccc2c(O)cc(=O)n(C)c12 99.1%
Cc1ccc(C(=O)/C=C/Nc2cccc(O)c2)cc1 96.8%
CN1CCN(C(=O)c2cc(COc3ccc(F)cc3Cl)on2)CC1c1ccccc1 (stereo unspecified) 101%
Cn1c(NCCCO)nc2c(c1=O)C1(CCCCC1)Cc1ccccc1-2 104%
CC(=O)CC(=O)Nc1ccc(C(N)=O)cc1 100%
COC1=C/C(=C/c2c(N)n3cc(C)sc3nc2=O)C=CC1=O 100%
COc1ccccc1Nc1nc(NCCC(C)C)nc(N)c1[N+](=O)[O-] 104%
COc1cc(=O)n(C)c2c(O)cccc12 98.1%
O=C(N/N=C/c1ccccc1O)c1cccc2ccccc12 99.8%
CCCC(=O)Nn1cnc2c(c1=O)C1(CCCCC1)Cc1ccccc1-2 102%
CCN(CC)C(=O)Oc1cc(=O)n(C)c2ccccc12 100%
Nc1c(O)ccc2c1C(=O)c1ccccc1C2=O 110%
O=C(Nc1ccccc1Cl)ON=C1c2ccccc2-c2ccccc21 99.1%
O=C(O)c1ccc2cccnc2c1O 99.8%
Nc1nc(NCCOCCO)nc(Nc2cccc(F)c2)c1[N+](=O)[O-] 98.1%
CCCOCc1ccc(O)c2ncccc12 99.8%
Cc1ccc(C)c(Nc2ncnc(N)c2[N+](=O)[O-])c1 102%
NC(=O)COc1cccc2cccnc12 98.1%
O=C(Nc1cccc(Cl)c1)ON=C1c2ccccc2-c2ccccc21 99.1%
C=CCNc1nc(N)c([N+](=O)[O-])c(Nc2ccccc2OC)n1 95.4%
O=C(O)CCCCCNc1ncnc2ccc(Br)cc12 101%

Reference: PubChem BioAssay AID504334 (NMMLSC, 2011)
